Ten compounds from PubChem BioAssay (NCATS) can be followed below.

“And” between values parts separate entries of the source, which are not always exact repeats. Equal entries are not always repeated. Results filed as inconclusive are left out. Unmarked numbers belong to inactive results. The source made the active and inactive calls. Calls follow the shape of the dose curve; as a rule, active = well fitted inhibition curve with a large enough effect; inconclusive = small, poorly fitted or top-dose-only effect; inactive = flat fitted curve, though single readings scatter.

The test system of one assay is CRL-7250. In words: Cytotoxic Profiling of Annotated Libraries Using Quantitative High-Throughput Screening (AID 1296008). Also: potency is read from the fitted curve at half-maximal effect. As to max response: % is scaled to controls: 0 for no effect and ±100 for the full control effect. As to conditions: Five cell lines viability, CellTiter-Glo ATP luminescence, 48-72 h; max response: hits give low values. In short, it runs like this:
(§1)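 Compounds were pin-transferred onto cells and incubated 48 or 72 hr at 37 degree Celsius, 95% humidity. CellTiter-Glo was added, plates sat 10 min at room temperature, then ATP-coupled luminescence was imaged as the viability read-out.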
A general note: In ATP-based viability assays light output follows the ATP content of the culture.

Assay [1] concerns HaCat. The assay is described as above. As to conditions: Five cell lines viability, CellTiter-Glo ATP luminescence, 48-72 h; max response: hits give low values. In short, it runs like this:
as §1

The subject of another assay is KB-3-1. The assay is described as above. The note with it: Five cell lines viability, CellTiter-Glo ATP luminescence, 48-72 h; max response: hits give low values. Summed up:
as §1

Assay [2] deals with NIH3T3. The description is as above. The note with it: Five cell lines viability, CellTiter-Glo ATP luminescence, 48-72 h; max response: hits give low values. In short, it runs like this:
as §1

Assay [3] has as its system HACAT. Put plainly: qHTS assay to identify novel small-molecules to repurpose for Merkel cell carcinoma treatment (AID 1296009). The note with it: MCC and control cell lines, CellTiter-Glo viability, 72 h; at 44.8 µM (top of the series) unless noted. Summed up:
(§2)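 Cells exposed to NPC (8-point) and MIPE (11-point) compound dilutions for 72 hr at 37 degree celsius; viability read by CellTiter-Glo luminescence, normalized to no-cell and DMSO in-plate controls.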
(In general: Quantitative high-throughput screening tests each substance at several concentrations.)

Another assay deals with HEK293T. The assay is described as above. As to conditions: MCC and control cell lines, CellTiter-Glo viability, 72 h; at 44.8 µM (top of the series) unless noted. Summed up: as §2
Another assay concerns MCC-13. The assay is described as above. As to conditions: MCC and control cell lines, CellTiter-Glo viability, 72 h; series mostly up to 46 µM. In short, it runs like this:
as §2

Another assay relates to MCC-26. Described as above. The note with it: MCC and control cell lines, CellTiter-Glo viability, 72 h; series mostly up to 46 µM. Summed up:
as §2

In another assay the test system is MKL-1. The description is as above. The note with it: MCC and control cell lines, CellTiter-Glo viability, 72 h; series mostly up to 46 µM. In short, it runs like this:
as §2

A further assay has as its system MKL-2. Described as above. As to conditions: MCC and control cell lines, CellTiter-Glo viability, 72 h; series mostly up to 46 µM. In short, it runs like this:
as §2

The subject of assay [4] is NIH3T3. Described as above. As to conditions: MCC and control cell lines, CellTiter-Glo viability, 72 h; at 44.8 µM (top of the series) unless noted. In short, it runs like this: as §2
In another assay the test system is UISO. Described as above. As to conditions: MCC and control cell lines, CellTiter-Glo viability, 72 h; series mostly up to 46 µM. In short, it runs like this: as §2
In the next assay the test system is WaGa. The description is as above. The note with it: MCC and control cell lines, CellTiter-Glo viability, 72 h; series mostly up to 46 µM. In short, it runs like this: as §2
For another assay, the system named is HEK293. Put plainly: Cytotoxic Profiling of Annotated Libraries Using Quantitative High-Throughput Screening (AID 1296008). Also: potency is read from the fitted curve at half-maximal effect. As to max response: % is scaled to controls: 0 for no effect and ±100 for the full control effect. The note with it: Five cell lines viability, CellTiter-Glo ATP luminescence, 48-72 h; max response: hits give low values. Summed up:
as §1

The next assay has as its system PC49. Put plainly: qHTS profiling for inhibitors of Plasmodium falciparum proliferation (AID 504749). Also: potency is read from the fitted curve at half-maximal effect. As to conditions: P. falciparum in erythrocytes, SYBR Green DNA, 72 h; series mostly up to 28.7 µM. In short, it runs like this: (§3)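 P. falciparum-infected erythrocytes (0.3% parasitemia, 2.5% hematocrit final) were exposed to compounds for 72 h at 37 C in 5% CO2, then lysed with SYBR Green buffer overnight at room temperature; parasite DNA fluorescence was normalized to artemisinin and DMSO controls.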

The subject of a further assay is SC27B. The description is as above. As to conditions: P. falciparum in erythrocytes, SYBR Green DNA, 72 h; series mostly up to 28.7 µM. Summed up: as §3
The subject of the next assay is TAB109. Described as above. The note with it: P. falciparum in erythrocytes, SYBR Green DNA, 72 h; series mostly up to 28.7 µM. Summed up:
as §3

Another assay deals with TAB113. Described as above. As to conditions: P. falciparum in erythrocytes, SYBR Green DNA, 72 h; series mostly up to 28.7 µM. Summed up: as §3
The test system of another assay is TAB165. Described as above. As to conditions: P. falciparum in erythrocytes, SYBR Green DNA, 72 h; series mostly up to 28.7 µM. Summed up:
as §3

The subject of the next assay is W2. The description is as above. The note with it: P. falciparum in erythrocytes, SYBR Green DNA, 72 h; series mostly up to 28.7 µM. In short, it runs like this: as §3
Also: nearly all actives have a fitted effect of over 60% in size.

Turning to `O=C(O)CCn1c2c(c3ccccc31)C[C@H](NS(=O)(=O)c1ccc(F)cc1)CC2`, the max response in the assay with CRL-7250 is -4.51%; in the assay with HaCat [1], 4.42% and 4.82%; with KB-3-1, 0.769% and -7.72%; with NIH3T3 [2], -9.59% and 4.36%. For the same compound, the outcome with CRL-7250, with HaCat [1], with KB-3-1, in the assay on NIH3T3 [2], in the assay with HACAT [3] and in the assay with HEK293T was inactive. In the assay on NIH3T3 [4], the compound was called inactive. The Potency result with MCC-13, in the assay on MCC-26, in the assay with MKL-1, with MKL-2, in the assay on UISO and with WaGa was “inactive” each time.

For the compound `COc1ccccc1OCC(O)COC(N)=O` (stereo not given), the max response in the assay on CRL-7250 is -1.17%; with HEK293, 2.15%; in the assay on HaCat [1], -15.7%; in the assay on KB-3-1 it was 5.86% and 1.39%; in the assay on NIH3T3 [2], 4.42% and 1.69%. Also, the outcome in the assay with CRL-7250, with HEK293, in the assay on HaCat [1], in the assay on HACAT [3] and in the assay on HEK293T was inactive. For the same compound, the Potency entry with MCC-13, in the assay on MKL-1, in the assay on MKL-2, with UISO and with WaGa was “inactive” each time.

Turning to `S=P(N1CC1)(N1CC1)N1CC1`, the Potency entry in the assay with PC49, in the assay on SC27B, in the assay with TAB109, with TAB113, with TAB165 and in the assay with W2 was “inactive” in each case. The Potency result in the assay on MCC-13, with MCC-26, in the assay with MKL-1, in the assay with MKL-2, with UISO and with WaGa was “inactive” each time. Also, the max response in the assay with CRL-7250 was -10.3%; in the assay with KB-3-1, 19% and 33.9% and 9.73%; in the assay with NIH3T3 [2] it was -7.91%. In addition, the compound was called inactive in the assay on CRL-7250 and with HaCat [1]. In addition, in the assay with HEK293, the Potency was 22.8 µM (active). For the same compound, the outcome in the assay with HACAT [3] was “inactive [at 92 µM]”.

As to `CC1=CC(=O)c2ccccc2C1=O`, the Potency entry in the assay with PC49, in the assay with SC27B, in the assay with TAB109, in the assay with TAB113, with TAB165 and in the assay on MCC-13 was “inactive” in each case. The Potency entry in the assay on MCC-26, in the assay on MKL-1, with MKL-2, in the assay with UISO and with WaGa was “inactive” throughout. In the assay with W2, the Potency is 6.01 µM (active). Also, the max response is 3.35% in the assay on CRL-7250, 2.41% with HEK293, 1.53% in the assay on KB-3-1 and -2.61% with NIH3T3 [2]. The call with CRL-7250, in the assay with HEK293, in the assay with HaCat [1], in the assay with KB-3-1, with NIH3T3 [2] and in the assay with HACAT [3] was inactive. Moreover, the result in the assay with HEK293T and in the assay with NIH3T3 [4] was inactive.

Regarding `CCC(=O)O[C@]1(C(=O)CCl)[C@@H](C)C[C@H]2[C@@H]3CCC4=CC(=O)C=C[C@]4(C)[C@@]3(F)[C@@H](O)C[C@@]21C`, the max response with CRL-7250 was -12.4%; in the assay on HEK293 it was -0.886%; in the assay on HaCat [1], -4.36% and -8.18%; in the assay with KB-3-1 it was -5.78% and 1.04%; in the assay with NIH3T3 [2], -2.25%. In addition, the call in the assay on CRL-7250, in the assay with NIH3T3 [2] and in the assay with NIH3T3 [4] was inactive. The Potency result with MCC-13, in the assay on MCC-26, in the assay with MKL-1, in the assay with MKL-2, in the assay on UISO and in the assay on WaGa was “inactive” each time.

As for `CCOc1cc(N)c(Cl)cc1C(=O)NCC1CN(Cc2ccc(F)cc2)CCO1` (stereo not given), the Potency in the assay with SC27B was 8.91 µM (active); in the assay with TAB109, 10 µM (active); in the assay with TAB113 it was 14.1 µM (active); with TAB165, 6.31 µM (active); in the assay on W2, 7.57 µM (active). Further, the result with CRL-7250, with HEK293, with HaCat [1], in the assay with NIH3T3 [2], in the assay on HACAT [3] and in the assay on HEK293T was inactive. The compound was called inactive with NIH3T3 [4]. The max response was -10.3% with HaCat [1]; 4.82% and -2.19% in the assay on KB-3-1; 1.17% in the assay with NIH3T3 [2]. Moreover, the Potency result in the assay on MCC-13, in the assay with MCC-26, in the assay on MKL-1, in the assay on MKL-2, in the assay on UISO and in the assay with WaGa was “inactive” each time.

As to `Cc1ccnc2c1NC(=O)c1cccnc1N2C1CC1`, the Potency entry with PC49, with SC27B, in the assay on TAB109, with TAB113, in the assay on TAB165 and with W2 was “inactive” each time. Besides, the Potency entry in the assay on MCC-13, with MKL-1, with MKL-2, with UISO and in the assay with WaGa was “inactive” in each case. The compound was called inactive in the assay with CRL-7250, in the assay on HaCat [1], with KB-3-1 and with HACAT [3]. The max response with HEK293 is -12% and -5.59%; with HaCat [1], -1.71%; with KB-3-1, 17.8%; with NIH3T3 [2], -5.8% and 2.37%.

Turning to `CNNCc1ccc(C(=O)NC(C)C)cc1`, the Potency result in the assay with PC49, in the assay on SC27B, with TAB109, in the assay on TAB113, in the assay on TAB165 and in the assay on MCC-13 was “inactive” throughout. Besides, the Potency result in the assay on MKL-1, in the assay with MKL-2, in the assay with UISO and in the assay with WaGa was “inactive” each time. The call in the assay on CRL-7250, with HEK293, in the assay with HaCat [1], in the assay on KB-3-1, in the assay on NIH3T3 [2] and in the assay on HACAT [3] was inactive. Moreover, the compound was called inactive in the assay on HEK293T and with NIH3T3 [4]. Besides, the max response in the assay on HEK293 is 2.6%; with HaCat [1] it was -9.48%; with KB-3-1, -11.6%; in the assay on NIH3T3 [2] it was -4.42%.

Consider `Cn1c(=O)c2c(ncn2CC(O)CO)n(C)c1=O` (stereo not given), for which the max response is 2.57% and -3.36% in the assay on CRL-7250; -3.34% and -13.7% in the assay with HEK293; 2.18% in the assay on HaCat [1]; 3.89% with KB-3-1; 2.82% and -0.547% in the assay on NIH3T3 [2]. The compound was classed as inactive in the assay on HaCat [1], in the assay on KB-3-1 and in the assay on HACAT [3]. Further, the Potency entry in the assay on MCC-13, in the assay on MCC-26, with MKL-1, in the assay with MKL-2, in the assay with UISO and with WaGa was “inactive” throughout.

Take `Cc1nnc(C(=O)NC(C)(C)c2nc(C(=O)NCc3ccc(F)cc3)c(O)c(=O)n2C)o1`: the max response in the assay with CRL-7250 was 1.7% and -8.84%; in the assay on HaCat [1], -1.85% and 3.43%; with KB-3-1 it was -0.518% and 8.61%; in the assay with NIH3T3 [2] it was -3.12% and 2.12%. Further, the compound was classed as inactive with CRL-7250, with HaCat [1], in the assay with NIH3T3 [2], with HACAT [3] and in the assay with NIH3T3 [4]. The Potency result with MCC-13, with MCC-26, in the assay with MKL-1, in the assay with MKL-2, in the assay with UISO and with WaGa was “inactive” in each case.
